What all share (parameters): scale not given: direction of the effect not stated beside the values
Test [1] addresses Protein translocase subunit SecA (Escherichia coli (strain K12)) (UniProt P10408). Put plainly: Assay to Identify E. coli SecA ATPase Inhibitors. It counts as functional. The conditions noted are these: 30 µM.
For test [2], the target named is T1, Ubiquitin-activating enzyme e1, putative (Leishmania donovani (strain BPK282A1)) (UniProt E9BSI1).
T1 sequence (whole entry): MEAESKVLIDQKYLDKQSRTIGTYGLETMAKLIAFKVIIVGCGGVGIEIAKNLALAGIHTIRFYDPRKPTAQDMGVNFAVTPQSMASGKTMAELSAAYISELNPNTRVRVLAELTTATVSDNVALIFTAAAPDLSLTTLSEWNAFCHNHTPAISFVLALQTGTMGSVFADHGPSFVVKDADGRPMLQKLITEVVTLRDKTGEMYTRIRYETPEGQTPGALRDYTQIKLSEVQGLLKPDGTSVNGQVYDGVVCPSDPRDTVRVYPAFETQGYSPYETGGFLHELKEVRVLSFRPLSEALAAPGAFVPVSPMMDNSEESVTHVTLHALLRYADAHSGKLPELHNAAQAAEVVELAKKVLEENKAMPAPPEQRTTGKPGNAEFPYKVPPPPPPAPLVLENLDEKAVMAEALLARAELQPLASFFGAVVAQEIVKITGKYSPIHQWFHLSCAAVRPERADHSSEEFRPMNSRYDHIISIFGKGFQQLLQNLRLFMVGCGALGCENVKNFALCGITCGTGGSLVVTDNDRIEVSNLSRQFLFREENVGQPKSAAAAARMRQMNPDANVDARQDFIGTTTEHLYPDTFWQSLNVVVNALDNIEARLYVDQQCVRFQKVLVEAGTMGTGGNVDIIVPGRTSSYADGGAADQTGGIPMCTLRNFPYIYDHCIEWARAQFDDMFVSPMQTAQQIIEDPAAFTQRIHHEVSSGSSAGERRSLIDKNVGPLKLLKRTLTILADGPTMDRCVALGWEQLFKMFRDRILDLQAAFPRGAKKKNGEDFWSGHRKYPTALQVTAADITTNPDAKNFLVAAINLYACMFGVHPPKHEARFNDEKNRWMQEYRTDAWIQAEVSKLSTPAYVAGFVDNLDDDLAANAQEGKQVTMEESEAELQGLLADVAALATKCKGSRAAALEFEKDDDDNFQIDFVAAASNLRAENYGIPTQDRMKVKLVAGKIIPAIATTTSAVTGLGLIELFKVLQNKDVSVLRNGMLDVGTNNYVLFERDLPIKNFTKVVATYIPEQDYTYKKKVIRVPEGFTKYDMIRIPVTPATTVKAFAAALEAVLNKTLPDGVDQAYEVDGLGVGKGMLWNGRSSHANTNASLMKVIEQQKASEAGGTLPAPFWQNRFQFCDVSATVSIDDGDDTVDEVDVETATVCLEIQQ
Put plainly: Leishmania donovani Ubiquitin Activating Enzyme (LdE1). The conditions noted are these: 30 µM. It counts as functional.

Test [3] addresses AMP-activated protein kinase, AMPK (Homo sapiens) (UniProt P54646+O43741+P54619+Q9UGJ0+Q9Y478+Q13131+Q9UGI9). Put plainly: AMP-dependent Kinase enzyme assay. An in vitro enzyme assay that detects ADP turnover that is directly proportional to AMPK activity. This uses naive AMPK that is activated during the assay with MK-8722. It counts as functional. The conditions noted are these: 30 µM.

The target in test [4] is Sialic acid-binding Ig-like lectin 9 (Homo sapiens) (UniProt Q9Y336). The test is described as follows: Hs-Siglec9 ALPHAscreen SOP 20170721. The conditions noted are these: 10 µM. (In general: Bead proximity is the source of the signal in Alpha formats.)
Sialic acid-binding Ig-like lectin 9 (Homo sapiens), sequence (Q9Y336 whole entry): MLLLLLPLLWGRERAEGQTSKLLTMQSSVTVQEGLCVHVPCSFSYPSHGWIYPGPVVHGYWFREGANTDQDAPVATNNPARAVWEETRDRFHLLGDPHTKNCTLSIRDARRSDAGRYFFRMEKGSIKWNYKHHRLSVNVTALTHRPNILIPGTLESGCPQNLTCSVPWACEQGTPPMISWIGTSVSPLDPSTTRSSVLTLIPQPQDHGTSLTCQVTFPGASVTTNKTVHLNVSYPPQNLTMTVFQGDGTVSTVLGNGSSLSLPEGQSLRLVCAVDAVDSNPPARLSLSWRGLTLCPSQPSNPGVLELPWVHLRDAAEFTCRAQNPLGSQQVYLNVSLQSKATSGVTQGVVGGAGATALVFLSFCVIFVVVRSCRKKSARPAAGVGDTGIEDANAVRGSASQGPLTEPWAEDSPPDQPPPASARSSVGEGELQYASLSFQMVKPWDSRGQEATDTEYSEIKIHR
Test [5] concerns Trypanosoma cruzi. The test is described as follows: Trypanosoma cruzi phosphomannomutase and mannose-1-phosphate guanylyltransferase assay. In kind it is functional. The conditions noted are these: 10 µM.
Test [6] concerns the target T2, Arginase-2, mitochondrial (Homo sapiens) (UniProt P78540).
T2 sequence (whole entry): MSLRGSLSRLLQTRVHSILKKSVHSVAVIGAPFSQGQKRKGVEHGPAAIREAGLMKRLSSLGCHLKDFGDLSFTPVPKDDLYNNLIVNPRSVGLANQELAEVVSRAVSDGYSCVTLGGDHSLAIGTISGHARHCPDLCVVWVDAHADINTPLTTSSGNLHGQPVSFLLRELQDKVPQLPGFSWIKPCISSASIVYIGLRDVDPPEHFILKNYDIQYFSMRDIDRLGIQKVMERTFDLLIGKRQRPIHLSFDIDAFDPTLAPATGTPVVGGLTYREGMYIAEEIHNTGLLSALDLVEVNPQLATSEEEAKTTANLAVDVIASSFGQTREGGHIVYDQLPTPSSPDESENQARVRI
The test is described as follows: in vitro enzyme assay to detect the production of urea directly proportional to the activity of Arginase II. Also: in the data most compounds retested in dose-response had high values. In kind it is functional. The conditions noted are these: 33.3 µM.

In test [7] the target is T3, Proteasome subunit beta (Trypanosoma cruzi) (UniProt O96673).
T3 sequence (whole entry): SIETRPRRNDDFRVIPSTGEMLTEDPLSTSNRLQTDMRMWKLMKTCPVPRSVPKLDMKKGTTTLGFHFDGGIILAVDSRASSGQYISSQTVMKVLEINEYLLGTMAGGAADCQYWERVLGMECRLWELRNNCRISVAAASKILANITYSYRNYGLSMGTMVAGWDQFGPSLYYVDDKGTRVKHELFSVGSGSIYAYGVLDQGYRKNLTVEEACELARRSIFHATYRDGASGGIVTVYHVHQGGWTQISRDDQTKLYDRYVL
Put plainly: Trypanosoma cruzi proteasome chymotrypsin-like activity (TcProtChymo) assay. Also: in the data most compounds retested in dose-response had high values. To be noted: 9.37 µM. In kind it is functional.

The species named for test [8] is Homo sapiens. Put plainly: To identify inhibition of the IFN signalling (Jak-Stat) pathway via expression of an eGFP reporter gene under the control of an IFN-stimulated response element (ISRE) containing MxA promoter. It counts as functional. To be noted: 30 µM.
Test [9] concerns the target T4, Tyrosyl-tRNA synthetase, putative (Trypanosoma cruzi (strain CL Brener)) (UniProt Q4DSP6).
T4 sequence (whole entry): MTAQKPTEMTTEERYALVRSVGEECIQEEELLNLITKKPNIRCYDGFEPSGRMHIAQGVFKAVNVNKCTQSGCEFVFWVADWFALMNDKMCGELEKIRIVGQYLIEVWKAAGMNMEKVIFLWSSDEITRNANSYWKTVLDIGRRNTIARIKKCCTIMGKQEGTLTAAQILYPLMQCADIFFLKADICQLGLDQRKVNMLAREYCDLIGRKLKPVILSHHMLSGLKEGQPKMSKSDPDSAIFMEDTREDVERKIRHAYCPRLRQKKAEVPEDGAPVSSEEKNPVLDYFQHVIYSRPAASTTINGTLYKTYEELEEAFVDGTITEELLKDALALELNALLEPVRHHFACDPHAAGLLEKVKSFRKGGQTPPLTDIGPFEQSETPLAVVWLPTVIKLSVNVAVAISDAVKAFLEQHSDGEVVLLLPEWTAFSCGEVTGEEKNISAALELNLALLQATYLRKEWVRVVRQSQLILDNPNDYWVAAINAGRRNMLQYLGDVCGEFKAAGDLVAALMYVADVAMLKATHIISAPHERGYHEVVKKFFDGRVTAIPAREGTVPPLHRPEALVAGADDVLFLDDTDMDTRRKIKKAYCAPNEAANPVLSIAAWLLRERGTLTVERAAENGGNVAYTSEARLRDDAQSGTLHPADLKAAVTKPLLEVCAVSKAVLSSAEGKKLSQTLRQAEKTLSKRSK
Put plainly: Trypanosoma cruzi tyrosyl tRNA synthetase (TcYRS) _High Tyrosine SOP. Also: in the data most compounds retested in dose-response had high values. It counts as functional. To be noted: 30 µM.

The target of test [10] is T4, Tyrosyl-tRNA synthetase, putative (Trypanosoma cruzi (strain CL Brener)). Put plainly: Trypanosoma cruzi tyrosyl tRNA synthetase (TcYRS) SOP. It counts as functional. To be noted: 30 µM.
For test [11], the target named is Chromo domain-containing protein 1 (Saccharomyces cerevisiae (strain ATCC 204508 / S288c) (Baker's yeast)) (UniProt P32657). The test is described as follows: ScCHD-1 Enzyme Inhibition Assay. Also: in the data most compounds retested in dose-response had high values. In kind it is functional. To be noted: 30 µM.
Chromo domain-containing protein 1 (Saccharomyces cerevisiae (strain ATCC 204508 / S288c) (Baker's yeast)), sequence (P32657 whole entry, the tested form may be a part): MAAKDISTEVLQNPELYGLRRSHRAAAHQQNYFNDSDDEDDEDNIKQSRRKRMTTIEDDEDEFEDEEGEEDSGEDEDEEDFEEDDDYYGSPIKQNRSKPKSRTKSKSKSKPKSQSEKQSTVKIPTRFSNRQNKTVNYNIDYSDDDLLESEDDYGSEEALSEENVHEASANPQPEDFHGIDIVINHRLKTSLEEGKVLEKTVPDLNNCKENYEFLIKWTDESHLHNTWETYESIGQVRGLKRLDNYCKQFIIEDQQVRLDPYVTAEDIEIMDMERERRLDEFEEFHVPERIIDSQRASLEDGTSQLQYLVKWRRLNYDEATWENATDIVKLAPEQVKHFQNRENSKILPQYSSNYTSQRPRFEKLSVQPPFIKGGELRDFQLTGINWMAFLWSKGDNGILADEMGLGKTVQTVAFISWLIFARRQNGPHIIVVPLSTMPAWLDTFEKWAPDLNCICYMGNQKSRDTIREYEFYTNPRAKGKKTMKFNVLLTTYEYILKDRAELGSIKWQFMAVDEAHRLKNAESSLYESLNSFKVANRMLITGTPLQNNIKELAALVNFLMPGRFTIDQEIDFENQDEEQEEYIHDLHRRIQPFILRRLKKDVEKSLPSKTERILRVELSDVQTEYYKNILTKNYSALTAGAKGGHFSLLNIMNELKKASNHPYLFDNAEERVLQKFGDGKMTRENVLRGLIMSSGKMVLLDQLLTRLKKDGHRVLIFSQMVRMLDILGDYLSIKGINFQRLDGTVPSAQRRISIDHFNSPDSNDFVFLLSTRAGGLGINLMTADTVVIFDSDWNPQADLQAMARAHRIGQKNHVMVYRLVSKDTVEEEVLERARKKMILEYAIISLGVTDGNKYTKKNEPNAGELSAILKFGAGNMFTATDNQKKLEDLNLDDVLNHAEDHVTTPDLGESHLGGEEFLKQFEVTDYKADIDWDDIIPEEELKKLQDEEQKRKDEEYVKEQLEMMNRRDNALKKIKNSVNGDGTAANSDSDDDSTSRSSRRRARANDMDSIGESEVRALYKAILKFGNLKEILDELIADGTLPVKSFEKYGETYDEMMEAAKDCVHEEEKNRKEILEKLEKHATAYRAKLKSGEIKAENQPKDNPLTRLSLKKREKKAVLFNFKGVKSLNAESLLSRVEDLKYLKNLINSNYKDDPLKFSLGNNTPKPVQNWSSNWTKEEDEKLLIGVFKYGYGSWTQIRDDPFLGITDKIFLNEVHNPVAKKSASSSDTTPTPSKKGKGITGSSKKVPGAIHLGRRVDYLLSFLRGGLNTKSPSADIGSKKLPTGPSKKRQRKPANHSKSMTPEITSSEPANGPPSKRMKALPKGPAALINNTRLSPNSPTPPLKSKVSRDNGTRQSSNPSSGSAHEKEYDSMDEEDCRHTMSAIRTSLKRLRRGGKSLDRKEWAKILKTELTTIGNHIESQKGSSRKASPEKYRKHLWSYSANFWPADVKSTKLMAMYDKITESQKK

For part of these data: Potency and affinity values are given separately.

Protein translocase subunit SecA (Escherichia coli (strain K12)), sequence (P10408 whole entry): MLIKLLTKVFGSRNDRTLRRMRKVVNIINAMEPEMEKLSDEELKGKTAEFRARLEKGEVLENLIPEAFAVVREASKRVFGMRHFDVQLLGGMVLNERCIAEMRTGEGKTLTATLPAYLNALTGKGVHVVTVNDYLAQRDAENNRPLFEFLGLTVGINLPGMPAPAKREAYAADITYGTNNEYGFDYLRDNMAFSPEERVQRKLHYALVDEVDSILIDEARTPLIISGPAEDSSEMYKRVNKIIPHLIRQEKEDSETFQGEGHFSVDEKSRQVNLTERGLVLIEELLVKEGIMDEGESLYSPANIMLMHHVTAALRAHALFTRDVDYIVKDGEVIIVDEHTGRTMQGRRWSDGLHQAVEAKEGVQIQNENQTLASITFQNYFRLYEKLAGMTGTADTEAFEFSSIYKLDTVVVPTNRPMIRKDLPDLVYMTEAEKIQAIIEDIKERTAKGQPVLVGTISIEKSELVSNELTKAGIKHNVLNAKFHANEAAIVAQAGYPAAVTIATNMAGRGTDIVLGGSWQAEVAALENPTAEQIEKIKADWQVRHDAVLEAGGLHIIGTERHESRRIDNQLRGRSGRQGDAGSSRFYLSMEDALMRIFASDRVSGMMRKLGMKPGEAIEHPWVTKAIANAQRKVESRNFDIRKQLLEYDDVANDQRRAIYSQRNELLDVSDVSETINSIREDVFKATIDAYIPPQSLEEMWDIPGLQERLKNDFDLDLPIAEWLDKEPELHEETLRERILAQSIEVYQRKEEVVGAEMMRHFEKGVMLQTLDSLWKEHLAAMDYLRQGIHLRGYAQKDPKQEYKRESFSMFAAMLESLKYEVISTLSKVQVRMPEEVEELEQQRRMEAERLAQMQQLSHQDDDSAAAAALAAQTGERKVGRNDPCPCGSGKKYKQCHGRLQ

Turning to `CCOCCN1CCN(Cc2nc(C3CC3)no2)CC1CC` (centres undefined), the Percent Effect in [1] was -6.05%; in test [2] it was 5.48%; in test [3], 6.32%; in [4], 25.2%; in test [5], 10.4%; in [6] it was 0.909%. Also, the Percent Effect in [7] was 9.41%; in [8], 2.26%; in [9], 3.23%; in test [10], 7.5%; in test [11] it was -5.89%.

With `CC(NC(=O)NCc1cccnc1N1CCCCC1)c1nccs1` (centres undefined), the Percent Effect in test [1] is -4.11%; in [2], 7.79%; in test [3], 4.63%; in test [4] it was 1.05%; in test [5], 6.37%; in test [6], -7.12%. Further, the Percent Effect in test [7] is 1.01%; in test [8] it was 2.75%; in test [9] it was 5.83%; in test [10], 14.6%; in test [11] it was -7.32%.

Consider `CCc1ccc(S(=O)(=O)Nc2cc(C(=O)O)c(F)cc2F)s1`, for which the Percent Effect in test [1] is -10.3%; in test [2] it was 2.63%; in test [3] it was -14.5%; in test [4], 19.8%; in test [5], 9.99%; in [6], 1.08%. Further, the Percent Effect is 6.51% in [7]; 4.81% in [8]; 2.46% in test [9]; 16.1% in [10]; -10.2% in test [11].

Take `O=C(c1cnccn1)N1CCc2ncnc(-c3cccnc3)c2CC1`: the Percent Effect in test [1] was -5.31%; in test [2], 2.67%; in [3], -1.38%; in test [4], -1.29%; in test [5], 0.386%; in [6], -43.5%. Further, the Percent Effect in [7] is 6.33%; in test [8], -9.47%; in test [9] it was 0%; in test [10], 5%; in test [11], -3.12%.

With `Cc1nc(COC[C@@H]2CC[C@H]3[C@H](CCN3c3ncccn3)O2)cs1`, the Percent Effect in test [1] was -0.526%; in test [2], 0%; in test [3], -0.411%; in [4], 3.43%; in test [5] it was -0.394%; in [6], 4.89%. For the same compound, the Percent Effect in test [7] worked out at 15.2%; in [8], 8.36%; in test [9], 4.25%; in test [10] it was 1.28%; in test [11] it was 2.8%.

On to `Cn1nnc2c1C(COCC1CC1)CN(C(=O)Cc1ccsc1)C2` (centres undefined), for which the Percent Effect in test [1] was -5.15%; in test [2], 23.4%; in [3], -3.67%; in [4] it was 0.591%; in test [5] it was 4.63%; in [6] it was -3.23%. The Percent Effect in [7] is 9.57%; in [8], 4.27%; in test [9] it was -1.06%; in test [10], 14.1%; in test [11], -12.5%.

For the compound `CN(C)C(=O)CO[C@@H]1CC[C@H]2[C@H]1OCCN2C(=O)C1CCOCC1`, the Percent Effect in [1] is -1.1%; in test [2], 2.7%; in test [3] it was -6.25%; in [4] it was -1.21%; in test [5] it was -3.52%; in [6], 2.08%. In addition, the Percent Effect is 13.8% in [7]; 21% in test [8]; 9.9% in [9]; 8.54% in test [10]; 2.17% in test [11].

In the case of `Cc1ncccc1NC(=O)[C@H]1C[C@@H]2CCN(Cc3nccs3)C[C@@H]2O1`, the Percent Effect in [1] was 0.0943%; in test [2], 10.8%; in [3] it was 6.53%; in [4], -5.38%; in [5], 0.293%; in test [6], 2.23%. Besides, the Percent Effect is 24.4% in test [7]; 1.37% in [8]; 7.57% in test [9]; 17.9% in [10]; -3.63% in [11].

As for `CCN(CC1CN(Cc2ncc[nH]2)CCO1)c1cccnn1` (centres undefined), the Percent Effect in test [1] was -4.66%; in test [2] it was 8%; in [3] it was -8.56%; in test [4], 6.93%; in test [5], 1.46%; in test [6], 5.21%. For the same compound, the Percent Effect in [7] is 16.2%; in [8] it was 6.04%; in test [9], 4.92%; in test [10] it was 8.64%; in [11] it was -4.63%.

Source of the values: ChEMBL document CHEMBL3988442, “University of Dundee, Small-Polar-MMV Screening Library” (2021).
